{"source": "PubChem BioAssay (Tox21)", "note": "Results filed as inconclusive are left out. Where a call stands in place of a potency, no number is given. Active and inactive are the calls of the source. The call rests on the fitted dose curve; in most records, active means well fitted curve in the direction sought with a large enough effect in the repeat runs; inconclusive means weak or mixed curves; inactive means no such curve, though single readings can be large; an effect the other way counts as inactive or inconclusive. Potency means the concentration at half of the fitted maximal effect."}
{"assay": "qHTS RealTime-Glo MT Cell Viability Assay in HEK293 cells - 0 hour (AID 1224880); further: nearly all actives have a fitted effect of over 45% in size; on activity change, negative = cytotoxicity: top concentration of the series differs between compounds", "conditions": "RealTime-Glo luminescence; series mostly up to 76.8 µM", "procedure,_shortened": "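Nonlytic bioluminescent viability monitoring. HEK293 at 600 cells/well with reagent; 5 h settle; compound transfer by pintool; plates held at 37 C and read at set time points.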"}
{"smiles": "Cc1ccc(Cl)c(Nc2ccccc2C(=O)O)c1Cl", "Potency": "inactive"}
{"smiles": "Cc1cc(=O)c2c(O)c3c(O)cc(=O)c4c3c3c(cc(O)c1c23)C(C)(C)C=4O", "activity change, negative = cytotoxicity": "0.327% [at 15.8 µM] (inactive)"}
{"smiles": "NC1[C@H]2CN(c3nc4c(cc3F)c(=O)c(C(=O)O)cn4-c3ccc(F)cc3F)C[C@@H]12", "note": "(stereo not given in full)", "Potency": "inactive"}
{"smiles": "CCOC(=O)c1ccc(O)c(O)c1", "Potency": "inactive"}
{"smiles": "CCCCCCCCOc1ccc(C(=O)O)cc1", "Potency": "inactive"}
{"smiles": "CC1CC(OC(=O)C(O)c2ccccc2)CC(C)(C)N1C", "note": "(stereo not given)", "Potency": "inactive"}
{"smiles": "CC(C)(C)C(=O)C(=O)O", "Potency": "inactive"}
{"smiles": "CCC1(CO)COCOC1", "Potency": "inactive"}
{"smiles": "O=c1cc(-c2ccccc2)oc2cc(O)cc(O)c12", "Potency": "inactive"}
{"smiles": "CC[C@]1(O)C[C@H]2CN(CCc3c([nH]c4ccccc34)[C@@](C(=O)OC)(c3cc4c(cc3OC)N(C=O)[C@H]3[C@@](O)(C(=O)OC)[C@H](OC(C)=O)[C@]5(CC)C=CCN6CC[C@]43[C@@H]65)C2)C1", "Potency": "inactive"}
{"smiles": "OC(CCN1CCCC1)(c1ccccc1)C1CCCCC1", "note": "(stereo not given)", "Potency": "inactive"}
{"smiles": "CCOC(=O)c1ccc(C#Cc2ccc3c(c2)C(C)(C)CCS3)nc1", "Potency": "inactive"}
{"smiles": "COC(=O)[C@H]1[C@H]2C[C@@H]3c4[nH]c5cc(OC)ccc5c4CCN3C[C@H]2C[C@@H](OC(=O)/C=C/c2ccc(O)c(OC)c2)[C@@H]1OC", "Potency": "inactive"}
{"smiles": "O=C1c2ccccc2C(=O)C1(O)O", "Potency": "inactive"}
{"smiles": "Nc1nnc(-c2ccc([N+](=O)[O-])o2)o1", "Potency": "inactive"}
{"smiles": "Oc1ccc(Cl)c2cccnc12", "Potency": "inactive"}
{"smiles": "CCCCCCCC/C=C\\CCCCCCCCO", "Potency": "inactive"}
{"smiles": "O=C(OCC(O)CO)c1ccccc1Nc1ccnc2cc(Cl)ccc12", "note": "(stereo not given)", "Potency": "inactive"}
{"smiles": "Nc1nc2ccc([N+](=O)[O-])cc2s1", "Potency": "inactive"}
{"smiles": "CC(CC1c2ccccc2CCc2ccccc21)CN(C)C", "note": "(stereo not given)", "Potency": "inactive"}
{"smiles": "C[C@H]1C[C@H](O)c2ccsc2S1(=O)=O", "Potency": "inactive"}
{"smiles": "CO/N=C(/C(=O)N[C@@H]1C(=O)N2C(C(=O)O)=C(COC(N)=O)CS[C@H]12)c1ccco1", "Potency": "inactive"}
{"smiles": "COc1ccc(OC(=O)N(CC(=O)O)Cc2ccc(OCCc3nc(-c4ccccc4)oc3C)cc2)cc1", "Potency": "inactive"}
{"smiles": "CC(CN(C)C)C(C)(O)Cc1ccc(Cl)cc1", "note": "(stereo not given)", "Potency": "inactive"}
{"smiles": "COC(=O)c1nc(Cl)c(Cl)nc1N", "Potency": "inactive"}
{"smiles": "O=C(O)CCc1nc(-c2ccccc2)c(-c2ccccc2)o1", "Potency": "inactive"}
{"smiles": "CCC(OCCCOC)OC(C)=O", "note": "(stereo not given)", "Potency": "inactive"}
{"smiles": "CC1=C(Br)C(=O)C(Br)=C/C1=C(/c1ccccc1S(=O)(=O)O)c1cc(Br)c(O)c(Br)c1C", "Potency": "33.3 µM (active)"}
{"smiles": "CC1=Nc2ccc3ccccc3c2C1(C)C", "Potency": "inactive"}
{"smiles": "CCCCN1CCCC1C(=O)Nc1c(C)cc(C)cc1C", "note": "(stereo not given)", "Potency": "inactive"}
{"smiles": "CN1C(=O)N(c2ccccc2Br)Cc2cnc(Nc3ccc4c(c3)OCC(CO)O4)nc21", "note": "(stereo not given)", "Potency": "inactive"}
{"smiles": "CC(C)C(O)(c1ccc(OC(F)(F)F)cc1)c1cncnc1", "note": "(stereo not given)", "Potency": "inactive"}
{"smiles": "CC(CCC(=O)O)C(=O)O", "note": "(stereo not given)", "Potency": "inactive"}
{"smiles": "CN1C(=O)c2ccccc2C1=O", "Potency": "inactive"}
{"smiles": "CCOc1ccccc1O[C@H](c1ccccc1)[C@H]1CNCCO1", "Potency": "inactive"}
{"smiles": "CCCCCC#CC(=O)OC", "Potency": "inactive"}
{"smiles": "NCCNCCO", "Potency": "inactive"}
{"smiles": "COC(=O)C1=C(C)NC(C)=C(C(=O)O[C@@H]2CCCN(Cc3ccccc3)C2)[C@@H]1c1cccc([N+](=O)[O-])c1", "Potency": "8.49 µM (active)"}
{"smiles": "COc1cc(N)c(Cl)cc1C(=O)NC1CCN(CCCOc2ccc(F)cc2)CC1OC", "note": "(stereo not given)", "Potency": "inactive"}
{"smiles": "CS(=O)(=O)c1ccc(-c2cn3ccccc3n2)cc1", "Potency": "inactive"}
{"assay": "A CellTox Green Cytotoxicity Assay to monitor cytotoxicity in HEK293 cells - 32 hour (AID 1224881); further: nearly all actives have a fitted effect of over 40% in size", "conditions": "CellTox Green fluorescence; series mostly up to 76.8 µM", "procedure,_shortened": "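Cytotoxicity was tracked continuously in HEK293 cells by a DNA-binding dye excluded from viable cells. Compounds were transferred in DMSO 5 h after seeding; fluorescence was recorded at intervals up to 40 h.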"}
{"smiles": "Cc1ccc(Cl)c(Nc2ccccc2C(=O)O)c1Cl", "Potency": "inactive"}
{"smiles": "Cc1cc(=O)c2c(O)c3c(O)cc(=O)c4c3c3c(cc(O)c1c23)C(C)(C)C=4O", "Potency": "5.22 µM (active)"}
{"smiles": "NC1[C@H]2CN(c3nc4c(cc3F)c(=O)c(C(=O)O)cn4-c3ccc(F)cc3F)C[C@@H]12", "note": "(stereo not given in full)", "Potency": "inactive"}
{"smiles": "CCOC(=O)c1ccc(O)c(O)c1", "Potency": "inactive"}
{"smiles": "CCCCCCCCOc1ccc(C(=O)O)cc1", "Potency": "inactive"}
{"smiles": "CC1CC(OC(=O)C(O)c2ccccc2)CC(C)(C)N1C", "note": "(stereo not given)", "Potency": "inactive"}
{"smiles": "CC(C)(C)C(=O)C(=O)O", "Potency": "inactive"}
{"smiles": "CCC1(CO)COCOC1", "Potency": "inactive"}
{"smiles": "O=c1cc(-c2ccccc2)oc2cc(O)cc(O)c12", "Potency": "inactive"}
{"smiles": "CC[C@]1(O)C[C@H]2CN(CCc3c([nH]c4ccccc34)[C@@](C(=O)OC)(c3cc4c(cc3OC)N(C=O)[C@H]3[C@@](O)(C(=O)OC)[C@H](OC(C)=O)[C@]5(CC)C=CCN6CC[C@]43[C@@H]65)C2)C1", "Potency": "inactive"}
{"smiles": "OC(CCN1CCCC1)(c1ccccc1)C1CCCCC1", "note": "(stereo not given)", "Potency": "inactive"}
{"smiles": "CCOC(=O)c1ccc(C#Cc2ccc3c(c2)C(C)(C)CCS3)nc1", "Potency": "inactive"}
{"smiles": "COC(=O)[C@H]1[C@H]2C[C@@H]3c4[nH]c5cc(OC)ccc5c4CCN3C[C@H]2C[C@@H](OC(=O)/C=C/c2ccc(O)c(OC)c2)[C@@H]1OC", "Potency": "19 µM (active)"}
{"smiles": "O=C1c2ccccc2C(=O)C1(O)O", "Potency": "inactive"}
{"smiles": "Nc1nnc(-c2ccc([N+](=O)[O-])o2)o1", "Potency": "inactive"}
{"smiles": "Oc1ccc(Cl)c2cccnc12", "Potency": "inactive"}
{"smiles": "CCCCCCCC/C=C\\CCCCCCCCO", "Potency": "inactive"}
{"smiles": "O=C(OCC(O)CO)c1ccccc1Nc1ccnc2cc(Cl)ccc12", "note": "(stereo not given)", "Potency": "inactive"}
{"smiles": "Nc1nc2ccc([N+](=O)[O-])cc2s1", "Potency": "inactive"}
{"smiles": "CC(CC1c2ccccc2CCc2ccccc21)CN(C)C", "note": "(stereo not given)", "Potency": "inactive"}
{"smiles": "C[C@H]1C[C@H](O)c2ccsc2S1(=O)=O", "Potency": "inactive"}
{"smiles": "CO/N=C(/C(=O)N[C@@H]1C(=O)N2C(C(=O)O)=C(COC(N)=O)CS[C@H]12)c1ccco1", "Potency": "inactive"}
{"smiles": "COc1ccc(OC(=O)N(CC(=O)O)Cc2ccc(OCCc3nc(-c4ccccc4)oc3C)cc2)cc1", "Potency": "inactive"}
{"smiles": "CC(CN(C)C)C(C)(O)Cc1ccc(Cl)cc1", "note": "(stereo not given)", "Potency": "inactive"}
{"smiles": "COC(=O)c1nc(Cl)c(Cl)nc1N", "Potency": "19 µM (active)"}
{"smiles": "O=C(O)CCc1nc(-c2ccccc2)c(-c2ccccc2)o1", "Potency": "inactive"}
{"smiles": "CCC(OCCCOC)OC(C)=O", "note": "(stereo not given)", "Potency": "inactive"}
{"smiles": "CC1=C(Br)C(=O)C(Br)=C/C1=C(/c1ccccc1S(=O)(=O)O)c1cc(Br)c(O)c(Br)c1C", "Potency": "inactive"}
{"smiles": "CC1=Nc2ccc3ccccc3c2C1(C)C", "Potency": "inactive"}
{"smiles": "CCCCN1CCCC1C(=O)Nc1c(C)cc(C)cc1C", "note": "(stereo not given)", "Potency": "16.9 µM (active)"}
{"smiles": "CN1C(=O)N(c2ccccc2Br)Cc2cnc(Nc3ccc4c(c3)OCC(CO)O4)nc21", "note": "(stereo not given)", "Potency": "inactive"}
{"smiles": "CC(C)C(O)(c1ccc(OC(F)(F)F)cc1)c1cncnc1", "note": "(stereo not given)", "Potency": "inactive"}
{"smiles": "CC(CCC(=O)O)C(=O)O", "note": "(stereo not given)", "Potency": "inactive"}
{"smiles": "CN1C(=O)c2ccccc2C1=O", "Potency": "inactive"}
{"smiles": "CCOc1ccccc1O[C@H](c1ccccc1)[C@H]1CNCCO1", "Potency": "inactive"}
{"smiles": "CCCCCC#CC(=O)OC", "Potency": "inactive"}
{"smiles": "NCCNCCO", "Potency": "inactive"}
{"smiles": "COC(=O)C1=C(C)NC(C)=C(C(=O)O[C@@H]2CCCN(Cc3ccccc3)C2)[C@@H]1c1cccc([N+](=O)[O-])c1", "Potency": "inactive"}
{"smiles": "COc1cc(N)c(Cl)cc1C(=O)NC1CCN(CCCOc2ccc(F)cc2)CC1OC", "note": "(stereo not given)", "Potency": "inactive"}
{"smiles": "CS(=O)(=O)c1ccc(-c2cn3ccccc3n2)cc1", "Potency": "inactive"}
